Results taken from PubChem BioAssay (NCI).
Several values for one entry are separate records, joined by “and”; a condition that tells them apart may be missing. Identical values can stand only once. About 83,000 compounds went through this panel and 20% of them were active in at least one assay; those are over-represented in the sample as a whole.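 Treatment: one concentration, 48 hours, 96-well format. Scoring: percent growth, with anything below 10 considered active.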 Activity calls are given as the source filed them.

Experiments:
Experiment in all cases: NCI-60 one-dose screen, 48 h (100 = growth as untreated, 0 = no growth, -100 = all killed)
Conditions in all cases: 10 µM unless noted
HCT-15 colon = tested on: HCT-15 colon
HT29 colon = tested on: HT29 colon
SNB-75 CNS = tested on: SNB-75 CNS
SNB-19 CNS = tested on: SNB-19 CNS
U251 CNS = tested on: U251 CNS
PC-3 prostate = tested on: PC-3 prostate
SK-MEL-5 melanoma = tested on: SK-MEL-5 melanoma
UACC-62 melanoma = tested on: UACC-62 melanoma
LOX IMVI melanoma = tested on: LOX IMVI melanoma
SK-MEL-28 melanoma = tested on: SK-MEL-28 melanoma

Row | SMILES | growth (HCT-15 colon) | growth (HT29 colon) | growth (SNB-75 CNS) | growth (SNB-19 CNS) | growth (U251 CNS) | growth (PC-3 prostate) | growth (SK-MEL-5 melanoma) | growth (UACC-62 melanoma) | growth (LOX IMVI melanoma) | growth (SK-MEL-28 melanoma)
1 | c1ccc2c(CC3=NCCN3)cccc2c1 | 104% (inactive) and 106% (inactive) | 103% (inactive) and 96.3% (inactive) | 92.9% (inactive) and 105% (inactive) | 107% (inactive) and 104% (inactive) | 94.6% (inactive) and 100% (inactive) | 103% (inactive) and 96.2% (inactive) | 92.7% (inactive) and 108% (inactive) | 108% (inactive) and 106% (inactive) | 91.9% (inactive) and 99.4% (inactive) | 109% (inactive) and 107% (inactive)
2 | O=C(O)CN(CCN(CC(=O)O)CC(=O)O)CCN(CC(=O)O)CC(=O)O | 9.67% (active) and 99.9% (inactive) and 107% (inactive) | 2.39% (active) and 108% (inactive) and 94.8% (inactive) | 9.81% (active) and 87.3% (inactive) and 85.8% (inactive) | 27.6% (inactive) and 101% (inactive) and 98.6% (inactive) | 4.18% (active) and 106% (inactive) and 94.1% (inactive) | 9.35% (active) and 92.8% (inactive) and 93.5% (inactive) | 3.74% (active) and 103% (inactive) and 106% (inactive) | 8.73% (active) and 95.6% (inactive) and 101% (inactive) | -31.4% (active) and 101% (inactive) and 106% (inactive) | 24% (inactive) and 105% (inactive) and 99.4% (inactive)
3 | CCCCCN(CCCCC)CC(O)c1cc2c(c3ccccc13)CCCC2 (stereo not given) | 52.2% (inactive) and 52.1% (inactive) | 15.4% (inactive) and 16.2% (inactive) | 86.9% (inactive) and 70.7% (inactive) | 88.3% (inactive) and 83.6% (inactive) | 63% (inactive) and 62% (inactive) | 35.7% (inactive) and 57.9% (inactive) | 61.1% (inactive) and 36.3% (inactive) | 25.4% (inactive) and 58.2% (inactive) | 43.1% (inactive) and 40.8% (inactive) | 89.1% (inactive) and 57.1% (inactive)
4 | O=CC(O)C(O)C(O)CO (stereo not given) | 100% (inactive) | 113% (inactive) and 102% (inactive) | 104% (inactive) and 97.8% (inactive) | 103% (inactive) and 113% (inactive) | 102% (inactive) and 105% (inactive) | 41.2% (inactive) and 98.4% (inactive) | 87.1% (inactive) and 103% (inactive) | 96.6% (inactive) and 117% (inactive) | 99.5% (inactive) and 100% (inactive) | 104% (inactive) and 109% (inactive)
5 | O=C(CN1CCOCC1)N1CCOCC1 | 111% (inactive) and 98% (inactive) | 91% (inactive) | 106% (inactive) and 104% (inactive) | 103% (inactive) and 105% (inactive) | 107% (inactive) | 90.8% (inactive) | 107% (inactive) and 105% (inactive) | 93.9% (inactive) and 96.6% (inactive) | 99.6% (inactive) and 100% (inactive) | 123% (inactive) and 107% (inactive)
6 | O=Nc1ccc(O)cc1 | 89.3% (inactive) and 92.3% (inactive) | 97.4% (inactive) and 97.5% (inactive) | 95.6% (inactive) | 106% (inactive) and 99.3% (inactive) | 101% (inactive) and 94.2% (inactive) | 85.1% (inactive) and 90% (inactive) | 98% (inactive) and 109% (inactive) | 90.2% (inactive) and 93.4% (inactive) | 90.8% (inactive) and 82.3% (inactive) | 113% (inactive)
7 | Cc1nn(-c2ccc(Cl)cc2)c2ncnc(N/N=C/c3ccccc3O)c12 | 31.9% (inactive) and 27.1% (inactive) | 20.1% (inactive) and 31.1% (inactive) | -15.1% (active) and 35.9% (inactive) | 29.6% (inactive) and 23.7% (inactive) | 13% (inactive) and 11.8% (inactive) | 41.6% (inactive) and 28.1% (inactive) | -62.4% (active) and -60.4% (active) | 13.5% (inactive) and -37.1% (active) | 35.1% (inactive) and 7.4% (active) | 25.2% (inactive) and 14.5% (inactive)
8 | Cc1ccc2nc3c(nc2c1)-c1cccc2cccc-3c12 | 75.1% (inactive) | 80.3% (inactive) | 94.9% (inactive) | 100% (inactive) | 78.8% (inactive) | 87.4% (inactive) | 62.7% (inactive) | 79.6% (inactive) | 82.6% (inactive) | 102% (inactive)
9 | CC(=O)c1ccccc1O | 112% (inactive) and 105% (inactive) and 223% (inactive) | 107% (inactive) and 99.2% (inactive) and 111% (inactive) | 107% (inactive) and 93% (inactive) and 97.7% (inactive) | 102% (inactive) and 105% (inactive) and 94.1% (inactive) | 108% (inactive) and 98.7% (inactive) and 104% (inactive) | 102% (inactive) and 83.5% (inactive) and 91.7% (inactive) | 100% (inactive) and 102% (inactive) | 101% (inactive) and 105% (inactive) | 100% (inactive) and 92.7% (inactive) and 103% (inactive) | 103% (inactive) and 91.7% (inactive) and 109% (inactive)
10 | CN(C)CCCN1c2ccccc2Sc2ccc(Cl)cc21 | 73.4% (inactive) and 109% (inactive) and 88.5% (inactive) | 27.4% (inactive) and 120% (inactive) and 62.9% (inactive) | 48.3% (inactive) and 106% (inactive) and 58.8% (inactive) | 98.2% (inactive) and 92.4% (inactive) and 94.5% (inactive) | 78.1% (inactive) and 106% (inactive) and 93.4% (inactive) | 67.3% (inactive) and 103% (inactive) and 80.3% (inactive) | 3.06% (active) and 102% (inactive) and 79% (inactive) | 75.3% (inactive) and 89.8% (inactive) and 88.9% (inactive) | 78.3% (inactive) and 113% (inactive) and 100% (inactive) | 83.6% (inactive) and 108% (inactive) and 98.8% (inactive)
11 | CC1=CCC2CC1C2(C)C (stereo not given) | 99.5% (inactive) and 94% (inactive) | 114% (inactive) and 105% (inactive) | 102% (inactive) and 90.3% (inactive) | 95.8% (inactive) and 101% (inactive) | 97.4% (inactive) and 92% (inactive) | 101% (inactive) and 89.5% (inactive) | 102% (inactive) and 87.7% (inactive) | 97% (inactive) and 93.6% (inactive) | 93.4% (inactive) and 88.6% (inactive) | 97.5% (inactive) and 102% (inactive)
12 | CC(=O)Nc1cc(S(=O)(=O)O)cc2cc(S(=O)(=O)O)c(N=Nc3ccccc3)c(O)c12 | 116% (inactive) and 111% (inactive) | 118% (inactive) and 92.2% (inactive) | 92.8% (inactive) and 98.1% (inactive) | 110% (inactive) and 99.9% (inactive) | 110% (inactive) and 101% (inactive) | 88.3% (inactive) and 94.9% (inactive) | 99.4% (inactive) | 108% (inactive) and 92.2% (inactive) | 103% (inactive) and 98.7% (inactive) | 119% (inactive) and 116% (inactive)
13 | CC(=O)Nc1cccc2c1CCCC2 | 92.8% (inactive) and 96.5% (inactive) | 92.8% (inactive) and 85.6% (inactive) | 85.4% (inactive) and 101% (inactive) | 103% (inactive) and 104% (inactive) | 97.7% (inactive) and 95.7% (inactive) | 87.8% (inactive) and 90.2% (inactive) | 100% (inactive) | 107% (inactive) and 102% (inactive) | 97.1% (inactive) and 93.6% (inactive) | 104% (inactive) and 107% (inactive)
14 | CCOC(=O)c1sc(N)nc1-c1ccccc1 | 97.3% (inactive) | 96.8% (inactive) | 94.7% (inactive) | 109% (inactive) | 98.8% (inactive) | 98% (inactive) | 100% (inactive) | 112% (inactive) | 95.5% (inactive) | 109% (inactive)
15 | O=C(CN1CCN(c2cc3c(cc2F)c(=O)c(C(=O)O)cn3C2CC2)CC1)Nc1ccc(Cl)cc1 | 83% (inactive) and 92.3% (inactive) | 57.9% (inactive) and 100% (inactive) | 79.7% (inactive) | 83.1% (inactive) and 90.9% (inactive) | 44.2% (inactive) and 102% (inactive) | 80.1% (inactive) and 89.1% (inactive) | 71.1% (inactive) and 83.5% (inactive) | 63.6% (inactive) and 57.8% (inactive) | 61.1% (inactive) and 72.4% (inactive) | 87.1% (inactive) and 84% (inactive)
